Laboratory results from publication PMC6602471.

Each sequence was assayed against RUNX1 (Homo sapiens, UniProt Q01196 1-453) (assay: custom PBM; custom protein-binding microarray; buffer, salt, pH and temperature not stated; high values mean tight binding). Conditions: dsDNA, one strand shown.
RUNX1, sequence (Q01196 whole entry): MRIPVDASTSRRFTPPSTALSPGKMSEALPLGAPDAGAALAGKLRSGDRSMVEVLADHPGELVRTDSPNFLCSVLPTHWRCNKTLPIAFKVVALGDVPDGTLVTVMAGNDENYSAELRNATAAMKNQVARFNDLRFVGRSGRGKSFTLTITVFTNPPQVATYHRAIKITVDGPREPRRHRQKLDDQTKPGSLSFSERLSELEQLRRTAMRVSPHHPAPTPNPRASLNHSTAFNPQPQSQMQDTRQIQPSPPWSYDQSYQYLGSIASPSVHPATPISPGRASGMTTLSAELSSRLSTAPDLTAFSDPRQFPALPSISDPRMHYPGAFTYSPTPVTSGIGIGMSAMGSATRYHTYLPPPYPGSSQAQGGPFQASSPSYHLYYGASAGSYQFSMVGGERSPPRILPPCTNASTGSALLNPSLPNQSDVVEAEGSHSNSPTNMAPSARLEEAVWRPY

Binding signal, 11.4 log fluorescence intensity:
CGCGCACCCTGTGGTTGCGCACATACGCACACATACACATACACACATACACATACGCAC
CGCGCAGTCTGTGGTTGCGCACATACGCACACATACACATACACACATACACATACGCAC
CGCGCTCTCTGTGGTTGCGCACATACGCACACATACACATACACACATACACATACGCAC

Binding signal, 11.1 log fluorescence intensity:
CGCGCACTCTGTGGTGGCGCACATACGCACACATACACATACACACATACACATACGCAC

Binding signal, 11.6 log fluorescence intensity:
CGCGCACTTTGTGGTTGCGCACATACGCACACATACACATACACACATACACATACGCAC

Binding signal, 11.7 log fluorescence intensity:
CGCGCACTCTGTGGTTGCGCACATACGCACACATACACATACACACATACACATACGCAC

Binding signal, 11.3 log fluorescence intensity:
CGCGCACTATGTGGTTGCGCACATACGCACACATACACATACACACATACACATACGCAC

Binding signal, 10.9 log fluorescence intensity:
GCATACGGGTGACGTCAGCCACATACGCACACATACACATACACACATACACATACGCAC
GCATACTGCTGACGTCAGCCACATACGCACACATACACATACACACATACACATACGCAC
GCGCACATATCCCGTAAATCATACACGCACACATACACATACACACATACACATACGCAC
GCATACGGCTGACTTCAGCCACATACGCACACATACACATACACACATACACATACGCAC
CGCGCACTCTGGGGTTGCGCACATACGCACACATACACATACACACATACACATACGCAC
GCGCACATTTCCCGTAAATGATACACGCACACATACACATACACACATACACATACGCAC
GCATACGGCTGACGTCAGTCACATACGCACACATACACATACACACATACACATACGCAC
GCATACGGCTGACGTCAGACACATACGCACACATACACATACACACATACACATACGCAC
GCATACGGCTGACGGCAGCCACATACGCACACATACACATACACACATACACATACGCAC
CGCGCACTCTCTGGTTGCGCACATACGCACACATACACATACACACATACACATACGCAC
GCATACCGCTGACGTCAGCCACATACGCACACATACACATACACACATACACATACGCAC
GCGCACAGTTCCCGTAAATCATACACGCACACATACACATACACACATACACATACGCAC

Binding signal, 11 log fluorescence intensity:
GCATACAGCTGACGTCAGCCACATACGCACACATACACATACACACATACACATACGCAC
GCATACGGCTAACGTCAGCCACATACGCACACATACACATACACACATACACATACGCAC
GCATACGGCGGACGTCAGCCACATACGCACACATACACATACACACATACACATACGCAC
GCATACGGCAGACGTCAGCCACATACGCACACATACACATACACACATACACATACGCAC
CGCGCACTCTGTGGTAGCGCACATACGCACACATACACATACACACATACACATACGCAC
GCGCACATTCCCCGTAAATCATACACGCACACATACACATACACACATACACATACGCAC
GCGCACATTTCCCGTGAATCATACACGCACACATACACATACACACATACACATACGCAC
GCATACGACTGACGTCAGCCACATACGCACACATACACATACACACATACACATACGCAC
CGCGCACTCAGTGGTTGCGCACATACGCACACATACACATACACACATACACATACGCAC
GCATACGGCTGACGTCAACCACATACGCACACATACACATACACACATACACATACGCAC
GCATACGGCTGGCGTCAGCCACATACGCACACATACACATACACACATACACATACGCAC
GCGCACATTTCCGGTAAATCATACACGCACACATACACATACACACATACACATACGCAC
GCGCACATTTCCCATAAATCATACACGCACACATACACATACACACATACACATACGCAC
CGCGCACTCGGTGGTTGCGCACATACGCACACATACACATACACACATACACATACGCAC
